Source: ChEMBL document CHEMBL3988442, “University of Dundee, Small-Polar-MMV Screening Library” (2021)
For some of these results: Results with a measured potency or affinity are listed apart.

Columns and labels:
Parameters in all cases: scale not given: direction of the effect not stated beside the values
[1] = target: Protein translocase subunit SecA (Escherichia coli (strain K12)) (UniProt P10408); test: Assay to Identify E. coli SecA ATPase Inhibitors; format: functional; conditions: 30 µM
[2] = target: T1, Ubiquitin-activating enzyme e1, putative (Leishmania donovani (strain BPK282A1)) (UniProt E9BSI1); test: Leishmania donovani Ubiquitin Activating Enzyme (LdE1); format: functional; conditions: 30 µM
T1 sequence (whole entry): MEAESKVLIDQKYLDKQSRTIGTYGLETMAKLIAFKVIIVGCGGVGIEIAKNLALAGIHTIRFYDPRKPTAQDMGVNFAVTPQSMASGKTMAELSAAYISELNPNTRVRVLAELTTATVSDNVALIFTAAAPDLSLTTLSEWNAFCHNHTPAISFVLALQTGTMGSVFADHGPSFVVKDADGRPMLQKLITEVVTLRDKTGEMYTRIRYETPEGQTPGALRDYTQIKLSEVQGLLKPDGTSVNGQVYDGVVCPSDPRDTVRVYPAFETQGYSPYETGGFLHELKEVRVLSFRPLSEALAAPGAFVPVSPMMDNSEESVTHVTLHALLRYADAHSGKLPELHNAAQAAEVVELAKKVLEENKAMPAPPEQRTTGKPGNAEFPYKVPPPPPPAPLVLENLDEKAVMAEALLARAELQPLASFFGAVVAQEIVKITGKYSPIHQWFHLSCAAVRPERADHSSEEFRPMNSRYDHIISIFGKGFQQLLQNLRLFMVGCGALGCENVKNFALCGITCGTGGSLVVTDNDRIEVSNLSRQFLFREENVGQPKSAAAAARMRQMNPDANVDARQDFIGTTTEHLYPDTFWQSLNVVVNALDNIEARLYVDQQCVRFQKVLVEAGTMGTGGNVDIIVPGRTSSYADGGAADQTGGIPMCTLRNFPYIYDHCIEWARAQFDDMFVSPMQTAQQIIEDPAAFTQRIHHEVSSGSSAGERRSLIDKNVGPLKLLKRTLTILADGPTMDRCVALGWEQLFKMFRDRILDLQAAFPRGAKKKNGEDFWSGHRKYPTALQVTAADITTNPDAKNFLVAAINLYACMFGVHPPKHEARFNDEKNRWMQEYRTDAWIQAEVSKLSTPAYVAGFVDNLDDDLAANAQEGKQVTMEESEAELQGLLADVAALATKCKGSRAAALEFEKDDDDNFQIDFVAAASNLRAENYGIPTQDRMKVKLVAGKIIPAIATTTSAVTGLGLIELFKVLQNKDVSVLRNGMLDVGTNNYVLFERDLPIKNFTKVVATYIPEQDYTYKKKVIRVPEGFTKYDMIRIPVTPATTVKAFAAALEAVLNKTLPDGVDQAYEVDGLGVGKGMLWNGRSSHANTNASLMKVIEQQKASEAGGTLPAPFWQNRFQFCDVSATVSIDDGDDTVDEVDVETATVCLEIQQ

[3] = target: AMP-activated protein kinase, AMPK (Homo sapiens) (UniProt P54646+O43741+P54619+Q9UGJ0+Q9Y478+Q13131+Q9UGI9); test: AMP-dependent Kinase enzyme assay. An in vitro enzyme assay that detects ADP turnover that is directly proportional to AMPK activity. This uses naive AMPK that is activated during the assay with MK-8722; format: functional; conditions: 30 µM
[4] = target: Sialic acid-binding Ig-like lectin 9 (Homo sapiens) (UniProt Q9Y336); test: Hs-Siglec9 ALPHAscreen SOP 20170721; conditions: 10 µM
Chain of Sialic acid-binding Ig-like lectin 9 (Homo sapiens) (Q9Y336 whole entry): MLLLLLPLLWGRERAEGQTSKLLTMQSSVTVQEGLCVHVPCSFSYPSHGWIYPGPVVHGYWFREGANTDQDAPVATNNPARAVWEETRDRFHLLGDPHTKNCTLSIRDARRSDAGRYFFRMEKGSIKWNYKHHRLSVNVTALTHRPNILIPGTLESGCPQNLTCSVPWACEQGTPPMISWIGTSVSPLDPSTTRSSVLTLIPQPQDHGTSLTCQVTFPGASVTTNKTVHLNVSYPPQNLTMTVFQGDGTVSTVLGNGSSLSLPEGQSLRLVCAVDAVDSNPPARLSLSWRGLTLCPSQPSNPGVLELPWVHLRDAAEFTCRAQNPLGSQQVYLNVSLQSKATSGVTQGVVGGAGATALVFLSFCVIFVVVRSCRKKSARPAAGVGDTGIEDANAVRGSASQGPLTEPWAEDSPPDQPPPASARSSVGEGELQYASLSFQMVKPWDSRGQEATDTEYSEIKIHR

[5] = test system: Trypanosoma cruzi; test: Trypanosoma cruzi phosphomannomutase and mannose-1-phosphate guanylyltransferase assay; format: functional; conditions: 10 µM
[6] = target: T2, Arginase-2, mitochondrial (Homo sapiens) (UniProt P78540); test: in vitro enzyme assay to detect the production of urea directly proportional to the activity of Arginase II; format: functional; conditions: 33.3 µM; note: in the data most compounds retested in dose-response had high values
T2 sequence (whole entry): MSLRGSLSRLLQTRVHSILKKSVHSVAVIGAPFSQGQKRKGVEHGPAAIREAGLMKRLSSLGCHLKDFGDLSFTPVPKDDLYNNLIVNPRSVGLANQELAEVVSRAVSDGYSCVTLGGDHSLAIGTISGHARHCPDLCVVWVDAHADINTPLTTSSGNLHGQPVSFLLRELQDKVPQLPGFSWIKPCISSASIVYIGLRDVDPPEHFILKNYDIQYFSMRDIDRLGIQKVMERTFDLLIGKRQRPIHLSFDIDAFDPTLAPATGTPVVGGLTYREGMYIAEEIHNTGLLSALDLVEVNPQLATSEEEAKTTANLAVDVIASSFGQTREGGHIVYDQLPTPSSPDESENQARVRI

[7] = target: T3, Proteasome subunit beta (Trypanosoma cruzi) (UniProt O96673); test: Trypanosoma cruzi proteasome chymotrypsin-like activity (TcProtChymo) assay.; note: in the data most compounds retested in dose-response had high values; format: functional; conditions: 9.37 µM
T3 sequence (whole entry): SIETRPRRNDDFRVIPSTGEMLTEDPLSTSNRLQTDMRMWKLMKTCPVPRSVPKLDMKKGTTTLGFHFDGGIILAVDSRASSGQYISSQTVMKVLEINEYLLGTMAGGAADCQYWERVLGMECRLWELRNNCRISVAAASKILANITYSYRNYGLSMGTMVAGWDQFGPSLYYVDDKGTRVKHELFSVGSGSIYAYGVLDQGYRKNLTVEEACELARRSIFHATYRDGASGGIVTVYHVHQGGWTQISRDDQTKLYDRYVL

[8] = species: Homo sapiens; test: To identify inhibition of the IFN signalling (Jak-Stat) pathway via expression of an eGFP reporter gene under the control of an IFN-stimulated response element (ISRE) containing MxA promoter.; format: functional; conditions: 30 µM
[9] = target: T4, Tyrosyl-tRNA synthetase, putative (Trypanosoma cruzi (strain CL Brener)) (UniProt Q4DSP6); test: Trypanosoma cruzi tyrosyl tRNA synthetase (TcYRS) _High Tyrosine SOP; format: functional; conditions: 30 µM; note: in the data most compounds retested in dose-response had high values
T4 sequence (whole entry): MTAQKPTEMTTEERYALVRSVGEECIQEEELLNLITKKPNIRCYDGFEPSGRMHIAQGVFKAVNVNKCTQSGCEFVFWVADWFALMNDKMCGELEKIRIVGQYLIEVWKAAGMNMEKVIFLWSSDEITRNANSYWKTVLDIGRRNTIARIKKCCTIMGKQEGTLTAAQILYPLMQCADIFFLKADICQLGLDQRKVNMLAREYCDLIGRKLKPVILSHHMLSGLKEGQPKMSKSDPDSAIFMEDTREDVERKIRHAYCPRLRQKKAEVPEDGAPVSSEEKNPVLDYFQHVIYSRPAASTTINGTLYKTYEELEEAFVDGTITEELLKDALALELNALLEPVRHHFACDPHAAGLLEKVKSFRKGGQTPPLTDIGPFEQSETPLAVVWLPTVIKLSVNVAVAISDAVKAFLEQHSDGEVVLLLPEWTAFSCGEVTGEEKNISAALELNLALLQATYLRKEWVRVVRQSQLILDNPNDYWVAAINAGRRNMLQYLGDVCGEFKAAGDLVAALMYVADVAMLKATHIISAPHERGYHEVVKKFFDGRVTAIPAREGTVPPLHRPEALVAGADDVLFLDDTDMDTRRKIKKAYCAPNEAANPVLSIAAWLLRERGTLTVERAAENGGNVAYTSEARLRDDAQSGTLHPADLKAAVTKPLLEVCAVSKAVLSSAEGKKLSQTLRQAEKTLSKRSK

[10] = target: T4, Tyrosyl-tRNA synthetase, putative (Trypanosoma cruzi (strain CL Brener)); test: Trypanosoma cruzi tyrosyl tRNA synthetase (TcYRS) SOP; format: functional; conditions: 30 µM
[11] = target: Chromo domain-containing protein 1 (Saccharomyces cerevisiae (strain ATCC 204508 / S288c) (Baker's yeast)) (UniProt P32657); test: ScCHD-1 Enzyme Inhibition Assay; format: functional; conditions: 30 µM; note: in the data most compounds retested in dose-response had high values
Chain of Chromo domain-containing protein 1 (Saccharomyces cerevisiae (strain ATCC 204508 / S288c) (Baker's yeast)) (P32657 whole entry, the tested form may be a part): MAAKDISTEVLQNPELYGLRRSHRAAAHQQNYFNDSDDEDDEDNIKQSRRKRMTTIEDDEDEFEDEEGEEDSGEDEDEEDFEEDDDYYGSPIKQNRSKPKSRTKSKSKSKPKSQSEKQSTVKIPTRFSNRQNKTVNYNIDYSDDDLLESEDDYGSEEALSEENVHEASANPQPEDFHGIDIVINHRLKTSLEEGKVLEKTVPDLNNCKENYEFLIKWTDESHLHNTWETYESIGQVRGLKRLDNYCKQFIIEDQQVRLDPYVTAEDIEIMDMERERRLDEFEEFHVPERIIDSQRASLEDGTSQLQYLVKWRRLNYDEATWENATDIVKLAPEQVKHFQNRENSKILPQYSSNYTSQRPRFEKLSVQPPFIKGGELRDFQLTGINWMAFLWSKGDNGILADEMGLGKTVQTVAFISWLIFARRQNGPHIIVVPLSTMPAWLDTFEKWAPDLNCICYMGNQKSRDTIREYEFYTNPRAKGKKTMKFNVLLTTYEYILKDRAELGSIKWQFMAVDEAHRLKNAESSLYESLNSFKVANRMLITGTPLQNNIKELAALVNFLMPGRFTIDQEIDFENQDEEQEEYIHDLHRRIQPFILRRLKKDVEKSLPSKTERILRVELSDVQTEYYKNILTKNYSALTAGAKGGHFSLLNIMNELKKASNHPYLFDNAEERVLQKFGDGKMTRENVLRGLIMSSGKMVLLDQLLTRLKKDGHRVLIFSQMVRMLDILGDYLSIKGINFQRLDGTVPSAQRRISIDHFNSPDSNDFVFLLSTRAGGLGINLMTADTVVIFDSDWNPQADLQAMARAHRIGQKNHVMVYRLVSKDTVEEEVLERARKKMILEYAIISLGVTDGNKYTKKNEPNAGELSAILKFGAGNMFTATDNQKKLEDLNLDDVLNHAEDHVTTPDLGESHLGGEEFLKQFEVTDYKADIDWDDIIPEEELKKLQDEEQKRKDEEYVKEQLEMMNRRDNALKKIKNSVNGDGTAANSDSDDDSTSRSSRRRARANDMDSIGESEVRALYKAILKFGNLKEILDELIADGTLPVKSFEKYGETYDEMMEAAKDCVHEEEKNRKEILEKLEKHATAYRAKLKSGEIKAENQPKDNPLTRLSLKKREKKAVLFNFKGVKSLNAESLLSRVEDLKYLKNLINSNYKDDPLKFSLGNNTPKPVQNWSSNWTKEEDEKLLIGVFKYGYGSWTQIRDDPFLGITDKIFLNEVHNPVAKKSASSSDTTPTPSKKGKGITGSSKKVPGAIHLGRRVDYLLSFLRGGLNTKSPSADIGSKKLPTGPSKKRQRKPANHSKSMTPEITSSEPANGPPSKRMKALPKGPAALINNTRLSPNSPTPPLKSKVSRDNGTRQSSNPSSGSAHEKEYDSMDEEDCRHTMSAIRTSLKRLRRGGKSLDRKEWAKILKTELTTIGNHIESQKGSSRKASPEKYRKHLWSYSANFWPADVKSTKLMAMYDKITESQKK

Chain of Protein translocase subunit SecA (Escherichia coli (strain K12)) (P10408 whole entry): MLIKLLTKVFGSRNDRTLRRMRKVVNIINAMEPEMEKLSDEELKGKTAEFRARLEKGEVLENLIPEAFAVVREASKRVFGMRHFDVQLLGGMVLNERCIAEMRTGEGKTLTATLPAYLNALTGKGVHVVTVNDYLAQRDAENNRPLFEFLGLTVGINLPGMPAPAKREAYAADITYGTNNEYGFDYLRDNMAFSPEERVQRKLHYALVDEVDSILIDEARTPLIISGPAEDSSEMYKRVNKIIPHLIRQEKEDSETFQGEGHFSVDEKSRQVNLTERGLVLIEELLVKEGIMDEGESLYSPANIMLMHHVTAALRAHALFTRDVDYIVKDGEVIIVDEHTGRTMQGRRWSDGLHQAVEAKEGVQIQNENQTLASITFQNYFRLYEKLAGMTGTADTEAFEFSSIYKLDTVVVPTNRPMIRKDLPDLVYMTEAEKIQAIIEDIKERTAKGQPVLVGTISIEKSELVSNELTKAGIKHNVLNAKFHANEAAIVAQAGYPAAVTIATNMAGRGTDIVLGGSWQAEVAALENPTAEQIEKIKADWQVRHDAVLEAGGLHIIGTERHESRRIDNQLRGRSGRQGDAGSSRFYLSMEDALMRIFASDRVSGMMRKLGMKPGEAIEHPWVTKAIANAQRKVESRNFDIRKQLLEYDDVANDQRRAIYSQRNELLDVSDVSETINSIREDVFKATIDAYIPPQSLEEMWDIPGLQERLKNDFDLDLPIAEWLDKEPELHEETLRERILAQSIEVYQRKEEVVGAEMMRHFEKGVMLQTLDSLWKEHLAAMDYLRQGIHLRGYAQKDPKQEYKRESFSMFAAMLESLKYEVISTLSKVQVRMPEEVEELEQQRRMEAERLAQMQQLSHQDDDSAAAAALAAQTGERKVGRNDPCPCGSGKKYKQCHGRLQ

Compound | Percent Effect [1] | Percent Effect [2] | Percent Effect [3] | Percent Effect [4] | Percent Effect [5] | Percent Effect [6] | Percent Effect [7] | Percent Effect [8] | Percent Effect [9] | Percent Effect [10] | Percent Effect [11]
Cc1nccnc1N1CCC2(CCCN(C3CCOCC3)C2=O)C1 (stereo unspecified) | -7.49% | -2.74% | 0.961% | -4.09% | -5.56% | 0% | -1.63% | 27.4% | 0% | -3.7% | 0.0613%
CC(C)(C)c1ccc(C2(C(=O)NCCS(N)(=O)=O)CC2)cc1 | -3.83% | 10.4% | 1.16% | 8.65% | 3.25% | -422% | 8.98% | 10.7% | 3.23% | 11.1% | -4.35%
CC(=O)c1cccc(OCCCC(=O)N(C)Cc2ccccn2)c1 | 0.239% | 0% | -2.92% | 15.9% | 4.25% | 2.86% | 10.5% | -7.21% | -0.529% | 4.88% | -9.86%
Cc1cnc(N2CCCC3(CCN(Cc4csc(C)n4)C3=O)C2)nc1 (stereo unspecified) | -1.53% | 10.7% | 2.83% | 3.4% | 0.965% | -54.3% | 5.64% | -4.88% | 4.17% | 20% | -8.92%
COCCNC(=O)[C@@H]1CC[C@@H]2[C@@H](CCN2Cc2cnn(C)c2)O1 | -1.36% | 13.3% | -7.81% | 2.22% | -0.386% | -43.5% | 9.74% | 2.61% | 3.12% | 10% | -7.85%
NC(=O)NCCC(=O)NCc1cccnc1N1CCc2ccccc2C1 | -1.28% | 18.9% | -5.95% | 12.4% | 6.75% | -3.23% | 4.89% | 1.04% | 7.53% | 23.5% | -7.12%
CNC(=O)CC1CCN(Cc2nc(-c3ccc(SC)cc3)oc2C)CC1 | -7% | 2.7% | -0.898% | 2.66% | -2.7% | -0.952% | 11.7% | 13.2% | 7.94% | 0% | -2.7%
CN(Cc1nnc(C2CC2)n1C)C1CCN(Cc2ccccc2F)C1 (stereo unspecified) | -3.03% | -5.48% | -2.94% | 2.42% | 2.18% | -3.19% | 10.4% | -27.4% | 0% | 8.64% | -4.72%
N#CCCN(C(=O)CN1CCCC1Cc1ccccc1)c1ccccc1 (stereo unspecified) | -5.2% | 2.7% | -1.32% | 26.1% | 4.1% | 10.8% | 5.33% | 0.149% | 11.9% | 13.4% | -6.86%
O=C(CN1CCOC(Cn2cccn2)C1)Nc1nccs1 (stereo unspecified) | -3.64% | 21.6% | -3.52% | 14.3% | 6.22% | -1.29% | 8.8% | 7.16% | 5.94% | 25.6% | -6.75%
COCCN1C(=O)CO[C@H]2CN(Cc3c[nH]nc3-c3ccccc3)C[C@@H]21 | -5.09% | 12.2% | 8.07% | 9.93% | 2.77% | -5.8% | 2.34% | 19.6% | 2.15% | 6.49% | -22.8%
